Source: PubChem BioAssay AID485346 (Sanford-Burnham Center for Chemical Genomics, 2010)
Among all 330,000 compounds or so, about 10,000 (3%) were called active. Shown is part of a subset that was picked to be rich in actives. Unmarked numbers belong to inactive results.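 Rule for the calls: active = inhibition of at least 50% at 8 µM in the primary screen; inactive = the rest.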

These compounds were tested against Protein Mdm4 (Homo sapiens) + E3 ubiquitin-protein ligase Mdm2 (Homo sapiens) (UniProt O15151+Q00987) (assay: disruptors of Mdm2/MdmX RING complex – cell-based, luminescence, split luciferase, SaOS-2, uHTS, primary screen (AID 485346)). Details: SaOS-2 split-luciferase Mdm2/MdmX complementation, at 8 µM, active compounds read high.
Chain of Protein Mdm4 (Homo sapiens) + E3 ubiquitin-protein ligase Mdm2 (Homo sapiens) (O15151 whole entry, looked up): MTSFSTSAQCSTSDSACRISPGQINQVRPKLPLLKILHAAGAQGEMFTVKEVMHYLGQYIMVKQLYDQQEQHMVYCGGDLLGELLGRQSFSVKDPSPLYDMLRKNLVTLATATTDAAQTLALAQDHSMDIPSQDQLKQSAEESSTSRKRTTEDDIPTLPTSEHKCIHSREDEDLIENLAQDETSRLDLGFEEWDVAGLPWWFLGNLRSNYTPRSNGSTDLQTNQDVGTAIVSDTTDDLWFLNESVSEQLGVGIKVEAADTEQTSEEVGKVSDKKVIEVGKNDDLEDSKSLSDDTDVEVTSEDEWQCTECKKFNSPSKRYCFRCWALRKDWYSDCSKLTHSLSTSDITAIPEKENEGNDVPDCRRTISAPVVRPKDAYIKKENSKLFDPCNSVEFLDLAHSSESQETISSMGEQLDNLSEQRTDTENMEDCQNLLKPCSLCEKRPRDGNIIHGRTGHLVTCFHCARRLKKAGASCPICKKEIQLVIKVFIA
Chain of Protein Mdm4 (Homo sapiens) + E3 ubiquitin-protein ligase Mdm2 (Homo sapiens) (Q00987 whole entry, looked up): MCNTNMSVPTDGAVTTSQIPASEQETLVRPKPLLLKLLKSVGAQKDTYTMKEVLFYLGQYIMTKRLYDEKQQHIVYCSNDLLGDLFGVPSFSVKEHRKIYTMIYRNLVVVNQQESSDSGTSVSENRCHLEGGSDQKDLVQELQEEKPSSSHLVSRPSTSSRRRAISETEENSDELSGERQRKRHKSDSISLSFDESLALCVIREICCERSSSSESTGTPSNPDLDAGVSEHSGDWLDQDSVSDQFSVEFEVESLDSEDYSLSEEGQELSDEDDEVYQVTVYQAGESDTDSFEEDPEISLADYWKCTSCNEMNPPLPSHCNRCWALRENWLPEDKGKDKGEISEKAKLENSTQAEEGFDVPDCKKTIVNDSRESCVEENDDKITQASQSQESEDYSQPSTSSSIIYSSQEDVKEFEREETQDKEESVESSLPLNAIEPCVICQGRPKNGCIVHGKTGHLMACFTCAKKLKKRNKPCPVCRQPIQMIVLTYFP

Structure (SMILES) | inhibition
O=C(NC1CCc2ccccc21)C12CN(Cc3ccccc3)CC1C(c1cccc([N+](=O)[O-])c1)=NO2 (stereo not drawn) | 0.069%
CC1CCN(CCCNC(=O)CN2C(=O)CSc3ccc(S(=O)(=O)N4CCCCC4)cc32)CC1 | 13%
COc1ccc(N(C(=O)c2snc(C(N)=O)c2N)C(C(=O)NC2CCCC2)c2ccco2)cc1OC (stereo not drawn) | 22.9%
CCc1nc2sc3c(Cl)ncnc3c2c2c1CCCC2 | 64.4% (active)
Cc1ccc(-c2nnc(-c3ccc(NC(=O)c4cccs4)cc3)o2)cc1 | 93.9% (active)
Cc1cccc(NS(=O)(=O)c2ccc(-c3cnc(C4CC4)o3)cc2)c1 | 65.1% (active)
Cc1ccc(S(=O)(=O)CC(=O)Nc2nnc(C)s2)cc1 | 7.87%
Cc1ccc2c(c1)C1C[N+](C)(CC(=O)c3ccccc3)CCC1N2C(=O)c1ccccc1Cl (stereo not drawn) | -17.1%
O=C(C1CCN(C2CCN(Cc3ccc4cc(F)ccc4n3)CC2)CC1)N1CCCC1 | 6.09%
CN1C(=O)C2(OCCCO2)c2cc(Cl)ccc21 | 2.45%
O=C(NC1C2CC3CC(C2)CC1C3)c1ccc(N2CCNCC2)c([N+](=O)[O-])c1 (stereo not drawn) | 34.8%
CC(C)c1ccc(NC(=O)[C@@H](NC(=O)N2CC(=O)Nc3ccccc32)C(C)C)cc1 | 46.3%
COc1ccc(CNc2nnnn2C)cc1 | -2.21%
COc1ccc(C2CC(c3cccs3)=NN2c2ccc(F)cc2)cc1OC (stereo not drawn) | -3.01%
COc1ccc(CNS(=O)(=O)c2ccc(-c3cnc(C4CC4)o3)cc2)cc1 | 15.3%
O=C(CCN1C(=O)/C(=C/c2cccs2)SC1=S)NNC(=O)c1cccc(O)c1 | -31.2%
CC(=O)Nc1ccc(S(=O)(=O)Nc2ccc(N3CCCCC3)cc2)cc1 | 55% (active)
COc1ccc(/C=C/C(=O)Nc2ccc(C)cc2)cc1S(=O)(=O)N1CCOCC1 | 18.3%
O=[N+]([O-])/C=C/c1ccc2c(ccn2Cc2ccccc2)c1 | 95.5% (active)
Oc1ccc(/C=N/Nc2nc(-c3ccccc3F)nc3ccccc23)c(O)c1 | 69% (active)
Nc1nonc1-n1nnc(C(=O)N/N=C/c2ccccc2O)c1CN1CCCC1 | 52.8% (active)

Structure (SMILES) | inhibition
CCc1ccc2nc(N(CCCN(C)C)C(=O)c3ccc4c(c3)OCCO4)sc2c1 | 39.7%
CC(=O)c1c(C)[nH]c(C(=O)OCC(=O)NCCC(C)C)c1C | 17.9%
O=C(Nc1ccc(Cl)cc1)Nc1ccc(C(=O)N2CCOCC2)cc1 | 9.36%
CCCCCN(C(=O)CCC(=O)OCC(=O)NC1CCC(C)CC1)c1c(N)n(CCCC)c(=O)[nH]c1=O (stereo not drawn) | -18.6%
CCCCC(=O)N1CC2(C)CN(C(=O)CCCC)CC(C)(C1)C2=O | -4.56%
Cc1ccc(CS(=O)(=O)c2ncc(Cl)c(C(=O)Nc3nnc(C)s3)n2)cc1 | 99.7% (active)
COc1ccc(CCNC(=S)N2CCN(S(=O)(=O)c3ccc(F)cc3)CC2)cc1 | 27.9%
C[n+]1cc(-c2ccccc2)oc1-c1ccccc1 | -21.5%
COc1cc(C)cc(CN2CCC(Cc3ccccc3)CC2)c1O | -29.4%
C/C(=N\NC(=O)c1ccc(NS(=O)(=O)c2cccs2)cc1)c1ccc2ccccc2c1 | -6.93%
C=CCNC(=O)/C(=C\c1cccc([N+](=O)[O-])c1)NC(=O)c1ccccc1 | 22.1%
CCc1cccc(C)c1NC(=O)COC(=O)CNC(=O)c1cccs1 | -18.9%
Cc1ccc(Nc2nc(CSc3nnc(-c4ccncc4)n3-c3ccccc3C)cs2)cc1 | 38.1%
COc1ccc(C(=O)/C=C/c2cccnc2)c(OC)c1 | 54.3% (active)
O=C(Oc1ccc(Br)cc1)c1cccnc1 | -5.87%
Cc1ccc2[nH]c3c(=O)n(CC(=O)NCCc4ccc(Cl)cc4)ncc3c2c1 | -13.8%
COc1ccc(S(=O)(=O)N2CCCC2CNC(=O)C(=O)NC2CC2)cc1 (stereo not drawn) | 5.26%
COc1ccccc1CN(C)C(=O)C1(c2ccc(Cl)cc2)CC1 | 14.8%
COC(=O)c1ccccc1NC(=O)C1(S(=O)(=O)c2ccc(Cl)cc2)CC1 | -0.27%
O=C(Nc1nnc(-c2ccccc2)o1)c1cc(-c2cccs2)nc2ccccc12 | 51% (active)
CN(C)CCCN(C(=O)c1ccc(S(=O)(=O)N2CCCCCC2)cc1)c1nc2ccc(Br)cc2s1 | 70.8% (active)

Structure (SMILES) | inhibition
COC(=O)c1ccccc1NC(=O)CSc1nnnn1C | -3.43%
CCN(CC(=O)Nc1ccc(OC)cc1)C(=O)CSCc1ccc(C)cc1 | 20.5%
COc1cc(OC)cc(C(=O)NC2CCN(C(=O)N3c4ccccc4Sc4ccccc43)CC2)c1 | 9.25%
CCC1=Nc2cc(C(=O)NCCN3CCCC3)ccc2Sc2ccc(C)cc21 | 22.7%
CCN1C(=NCc2ccc(OC)cc2)N[C@@H](CCc2ccccc2)[C@H](C(=O)NCc2ccc(OC)cc2)[C@H]1C | 14.2%
CCOC(=O)c1ccc(NC(=O)CCn2c(=O)oc3ccccc32)cc1 | 8.91%
CN(CC(=O)Nc1c(Cl)cccc1Cl)C(=O)c1ccncc1 | 19.3%
COc1ccc(NC(=O)CN(C)C(=O)c2cc(-c3ccc(C)o3)nc3ccccc23)cc1 | 30.3%
Cc1ccc(S(=O)(=O)Nc2ccc3ncccc3c2)cc1 | 19.7%
CCC(=O)c1ccc(OCC(O)Cn2nc(C)c(C(C)=O)c2C)cc1 (stereo not drawn) | 4.82%
COC(=O)CN1C(=O)[C@H]2[C@@H](/C=C/c3ccccc3)N3C(=O)CN(CC4CC4)C(=O)[C@@]3(Cc3ccccc3)[C@H]2C1=O | -8.09%
O=C(COC(=O)CN1C(=O)C2CCCCC2C1=O)Nc1ccc(F)c(F)c1F (stereo not drawn) | 34.5%
O=C1OCCN1C(=O)[C@H]1[C@H](c2ccc(Cl)cc2)C(c2cccc(Cl)c2)=NN1c1ccc(Br)cc1 | 43%
COc1ccc(C(=O)NC(=S)NNC(=O)CCc2ccccc2)cc1 | 58.1% (active)
COc1ccc(-c2nc3n(c(=O)c2C#N)CCS3)c(OC)c1 | 1.98%
COc1ccc2c(c1OC)C(=O)OC2Nc1nc(-c2ccccc2)cs1 (stereo not drawn) | 98.5% (active)
O=C(CCNS(=O)(=O)c1ccc(Br)cc1)NCC1CCCO1 (stereo not drawn) | -4.62%
O=C(N/N=C/c1cccnc1)c1ccc(NC(=O)c2ccc(F)cc2)cc1 | -2.66%
Cc1nc2ccccc2n1CC(=O)N/N=C/c1cccnc1 | 25.2%
COc1ccc(CCNCC(O)Cn2ccc3ccccc32)cc1OC (stereo not drawn) | 11.5%
O=C(CN1CCCSc2ccccc21)N1CCN(S(=O)(=O)c2ccccc2)CC1 | -4.66%

Structure (SMILES) | inhibition
O=C(Cc1cccc2ccccc12)NNC(=O)Nc1ccc(Cl)cc1 | -10%
COc1ccc(-c2cc(-c3ccc(N)cc3)nc(N)c2C#N)cc1OC | 32.6%
OC(CNCC1CCCO1)Cn1c2ccc(Br)cc2c2cc(Br)ccc21 (stereo not drawn) | 101% (active)
CCN1C(=S)N[C@@H](CCc2ccccc2)[C@H](C(=O)OC)[C@H]1C | 6.92%
COc1ccc(Cc2nnc(N/N=C/c3ccccc3O)[nH]c2=O)cc1OC | 66.5% (active)
CN(NC(=O)c1ccccc1)c1nc2ccccc2nc1C(F)(F)F | 59.8% (active)
O=C(NCCCCO)C(F)(F)C(F)(F)C(F)(F)C(=O)NCCCCO | -22.9%
CN(Cc1ccccc1)S(=O)(=O)c1nnc(NC(=O)c2ccccc2F)s1 | -3.09%
O=C(Nc1ccc(N2CCN(C(=O)c3cccs3)CC2)cc1)c1cccnc1Cl | -22.2%
NC(=O)COc1ccccc1C(=O)NC12CC3CC(CC(C3)C1)C2 | 3.86%
O=C(Nc1cc2c3c(c1)C1CCCC1CN3CC1CCCC21)c1ccc([N+](=O)[O-])cc1 (stereo not drawn) | 14.3%
CN(C)CCCN(C(=O)c1ccc(S(=O)(=O)N2CCCCCC2)cc1)c1nc2cc3c(cc2s1)OCCO3 | 52.3% (active)
COc1ccc2[nH]c3c(c2c1)CCN1C(=O)C(CC(=O)NCCCN(C)C)C[C@H](C(=O)N2CCOCC2)[C@@]31CCC1CCCC1 (stereo partly drawn) | -3.6%
CCCc1cc(=O)[nH]c(SCC(=O)OCc2ccccc2)n1 | 18.4%
COCCCN1C(=O)C(=O)/C(=C(/O)c2ccc(S(=O)(=O)N3CCOCC3)cc2)C1c1ccc(F)cc1 (stereo not drawn) | -23.9%
O=C(COC(=O)c1ccc(Br)o1)NC12CC3CC(CC(C3)C1)C2 | 15.9%
O=C(Nc1cccc(-c2cscn2)c1)C1CCN(Cc2ccsc2)CC1 | 12.7%
CCSc1nc(=S)n(CC)c(C)c1C(C)=O | 14.7%
O=C(Nc1ccc2c(c1)nc1n2CCCCC1)c1cc(S(=O)(=O)N2CCOCC2)ccc1Cl | 4.51%
Cc1cccc2cc(CN(Cc3nnnn3Cc3ccccc3)C3CCCC3)c(=O)[nH]c12 | 13.2%
